Screen size: about 48,000 compounds; about 13,000 (27%) showed an effect of 50% or more. This is one part of the list.
System: Wolbachia pipientis
Assay: Anti-Wolbachia Cell-Based Screen
Type: functional
Parameters: scale not given: in the data most compounds retested in dose-response had high values
Settings: 5 µM

SMILES	Percent Effect [%]
O=C(c1ccccc1)N1CCOC2CNCC[C@H]21 (stereo partly specified)	121.8
CCn1cncc1Cn1ncc2ccccc2c1=O	88.95
CNCc1cn(C[C@H]2CC3CCN2C[C@@H]3C(=O)Nc2ccccc2)nn1 (stereo partly specified)	-4.498
O=C(O)C(F)(F)F.O=C(O)C(F)(F)F.O=C([C@H]1CN(Cc2cccnc2)C[C@H]2OCC[C@@H]12)N1CCCO1	-1.635
CCn1ccnc1CN1CCNCC1C.Cl.Cl (stereo unspecified)	0.9214
c1ccc(O[C@H]2CC[C@H]3[C@H]2OCCN3Cc2nccs2)nc1	-6.34
CCN(CC)C(=O)C1CCC2(CCNCC2)O1.Cl (stereo unspecified)	-5.53
Fc1ccccc1CN1CCCC2(CCN(c3ncccn3)C2)C1 (stereo unspecified)	-4.552
Fc1cnccc1CN1CCC2(CCN2c2ncccn2)C1.O=C(O)C(F)(F)F (stereo unspecified)	-1.377
CC(C)(C)CN1CCCC2(CCN(C(=O)c3ccc(O)nc3)C2)C1 (stereo unspecified)	-6.955
Cc1cc(O)nc(C2CCCNC2)n1.Cl (stereo unspecified)	166.7
CCCN1C[C@H]2CC[C@@H]1CN(C(=O)Cc1c(C)nc(CC)[nH]c1=O)C2	6.983
Cc1ccnc(OC[C@@]23CCO[C@@H]2CCN(C2CCC2)C3)n1.O=C(O)C(F)(F)F	-3.433
O=C1CO[C@@H]2CNC[C@H]2N1CC1CC1	-15.76
CCN1CCN(C)C2(CCN(Cc3cccc(C)n3)CC2)C1=O.O=C(O)C(F)(F)F.O=C(O)C(F)(F)F	-10.53
CN(C)C(=O)CN1C[C@@H]2CC[C@H](C1)N(Cc1c(Cl)cncc1Cl)C2	-12.98
CCOC(=O)N1CCCC2(CCCNC2)C1.Cl (stereo unspecified)	-10.87
Cc1cc(NCCc2c[nH]cn2)nc(-c2cccnc2)n1	99.48
COc1cccc(CC(C)NC(=O)NCCNC(C)=O)c1 (stereo unspecified)	-2.176
Cc1ccc2nc(C)cc(C(=O)N[C@H]3COC[C@@H]3N3CCOCC3)c2c1	-2.538
COc1cccc2c(=O)n(C3CCNCC3)cnc12	0.1861

SMILES	Percent Effect [%]
COCCn1cncc1Cn1ncc2ccccc2c1=O	103.5
COCCNC(=O)[C@H]1CN2CCC1C[C@@H]2Cn1cc(C(C)(C)C)nn1 (stereo partly specified)	-20.26
CN1CCO[C@@H]2CN(C(=O)c3ccc4ncccc4c3)CC[C@@H]2C1.O=C(O)C(F)(F)F.O=C(O)C(F)(F)F	-8.044
c1cc(CN2CCO[C@@H]3CNC[C@@H]32)co1	-20.72
CC(C)N1CC[C@@H]2OC[C@H](C(=O)Nc3cccnc3)C[C@@H]2C1.O=C(O)C(F)(F)F.O=C(O)C(F)(F)F	84.8
Cc1ccc(CN2CC[C@@H]3[C@@H]2CCN3C(=O)Cc2cccs2)o1.O=C(O)C(F)(F)F	90.39
Cc1noc(C)c1CN1CC[C@@H]2O[C@@H](COCC3CC3)CC[C@@H]21.O=C(O)C(F)(F)F	-0.7071
Cc1cc(N2CCCC2c2cccnc2)nc(C)n1 (stereo unspecified)	-8.687
N#Cc1cccc(N2CCCC3(CNCCO3)C2)n1.O=C(O)C(F)(F)F.O=C(O)C(F)(F)F (stereo unspecified)	1.133
CN1CCC2(CCN(C(=O)c3cccnc3)C2)C1 (stereo unspecified)	103.3
Cc1cc(C)nc(N2CCCC2c2cccnc2)n1 (stereo unspecified)	-35.57
Cc1ccccc1CC(=O)N1CCN(C2CCOC2=O)CC1 (stereo unspecified)	5.646
Cc1cccc(CN2CCC3(CCN(c4cccnc4)C3=O)C2)n1.O=C(O)C(F)(F)F.O=C(O)C(F)(F)F (stereo unspecified)	-4.819
O=C(NCc1ccccn1)[C@@H]1COC[C@H]2CNC[C@H]21	-0.4259
Cc1cccnc1CC(C)N(C)Cc1cccs1 (stereo unspecified)	-8.458
Cc1ccc(N2CCC3(CN(CCO)CCC3(F)F)C2)nn1.O=C(O)C(F)(F)F (stereo unspecified)	100.9
CC(C)COc1ccc(C2SCC(=O)Nc3c2c(=O)[nH]n3C(C)C)cc1 (stereo unspecified)	105.8
C[C@@H]1CN(Cc2ccco2)CCN1C(=O)Cc1ccccc1F	87.95
COCC(C)NC(=O)c1cn(C(C)(C)C)c2ncccc12 (stereo unspecified)	0.2413
Cc1cccc(CO[C@@H]2C[C@H]3CN(c4ncccn4)CCN3C2)n1.O=C(O)C(F)(F)F.O=C(O)C(F)(F)F.O=C(O)C(F)(F)F	-11.39
O=C(Cc1ccc(O)c(F)c1)N1CCN(CC2CC2)[C@@H]2CS(=O)(=O)C[C@@H]21	-17.2

SMILES	Percent Effect [%]
CCCN1CCN(Cc2nccn2CC)C(C)C1 (stereo unspecified)	-20.72
O=C(C1CCCCC1)N1CCO[C@@H]2CNC[C@@H]21	-9.765
Cn1cc(C2SCC(=O)Nc3c2cnn3C(C)(C)C)cn1 (stereo unspecified)	109.1
c1cc(CN2CC[C@H]3C[C@H](c4nc(C5CC5)cs4)O[C@@H]3C2)ccn1	0.1706
O=C(c1ccco1)N1CCN2C[C@H](Oc3cncnc3)C[C@H]2C1	1.787
CC(C)(C)CC(=O)N1C[C@@H]2C[C@H]1CN2.Cl	-16.89
O=C(NCc1ccccn1)[C@]12COC[C@H]1CN(C1CCC1)C2.O=C(O)C(F)(F)F.O=C(O)C(F)(F)F	-13.49
Cn1cc(CN2C[C@H]3CN(c4cncnc4)C(=O)[C@H]3C2)cn1.O=C(O)C(F)(F)F	-0.6359
Cc1noc(C)c1CN1C(=O)[C@H]2CC[C@@H]1CN(Cc1nccs1)C2	-3.876
O=C(O)C(F)(F)F.O=C(O)C(F)(F)F.c1cnc2c(c1)CN(C1CCOC1)CCN2CC1CC1 (stereo unspecified)	-0.9537
CC(C)=CCN1C[C@H]2CC[C@@H]1CN(C(=O)c1c[nH]c(=O)c(Cl)c1)C2	-5.36
O=C1CSC(c2ccsc2)c2sccc2N1 (stereo unspecified)	0.8024
O=C(O)C(F)(F)F.c1cnc(N2CCCC3(COCCN(CC4CC4)C3)C2)nc1 (stereo unspecified)	-4.915
Cn1cc(CN2CCC3(CC2)C(=O)Nc2ccccc23)cn1.O=C(O)C(F)(F)F	-7.765
FC(F)CN1CCOC(Cn2cccn2)C1 (stereo unspecified)	120.3
COc1ccc(C(=O)C2CCCN(CCCn3cccn3)C2)c(OC)c1 (stereo unspecified)	-1.04
Cc1cccc(CO[C@@H]2CC[C@H]3[C@H]2OCCN3Cc2ccoc2)n1	89.7
Cc1ccc(CN2CCO[C@@H]3[C@@H](OCc4cccnc4)CC[C@@H]32)o1	103.6
CCS(=O)(=O)N1CCC2(C1)C(=O)N(C)CCN2Cc1ccncc1.O=C(O)C(F)(F)F.O=C(O)C(F)(F)F (stereo unspecified)	-0.1551
O=S(=O)(NC[C@H]1C[C@@H]2CCN1C[C@@H]2CN1CCCC1)c1ccc(Cl)cc1	14.89
Cc1ccc2c(c1)C1(CCNCC1)CC2NCCO.Cl.Cl (stereo unspecified)	90.17

SMILES	Percent Effect [%]
CC(=O)N1CCC2(CCN(CC(C)C)C2)C1 (stereo unspecified)	-12.71
Cl.Cl.c1ccc(CN2CCOC3CNCC[C@H]32)cc1 (stereo partly specified)	-10.82
O=C(Nc1cccnc1)[C@H]1CN(Cc2ccco2)C[C@H]2OCC[C@@H]12.O=C(O)C(F)(F)F.O=C(O)C(F)(F)F	-18.85
Cl.O=C1NC2(CCNCC2)CC1c1ccccc1 (stereo unspecified)	-38.6
O=C1N(Cc2cccnc2)C[C@H]2CN(C3CCOCC3)CCN12	-6.635
Cc1noc(C)c1CN1CCOC2(CCCN(c3nccs3)C2)C1 (stereo unspecified)	-30.09
CCCN(CCN(C)C)C(=O)Cc1cn2ccsc2n1	-3.087
CC(C)c1nc(C2CCCNC2)no1.Cl (stereo unspecified)	-31.86
CCOCCN1C[C@H](C(=O)Nc2cccnc2)[C@@H]2CCO[C@@H]2C1.O=C(O)C(F)(F)F.O=C(O)C(F)(F)F	4.673
O=C(O)C(F)(F)F.O=C(O)C(F)(F)F.c1ccc(CN2CC[C@H]3CO[C@H](CNc4ncccn4)[C@H]3C2)cc1	109.8
Cc1cccc(CN2C[C@@H]3OCCN(S(=O)(=O)N(C)C)[C@@H]3C2)n1	2.928
CCOC(=O)N1CCC2(CCNC2)C1.Cl (stereo unspecified)	-20.05
Cc1cc(CN(C)C(=O)CN2CCCC2=O)no1	135.7
CN(C)CCN1CCN(CC2CC2)c2ncccc2C1	104.8
COCCN1CCO[C@H]2CCN(C(=O)c3ccnnc3)CC[C@@H]21.O=C(O)C(F)(F)F	-6.928
Cc1nc(CC(=O)N2CCCC[C@H](N(C)C)C2)cs1	105.8
O=C(NC[C@H]1C[C@@H]2CCN1C[C@@H]2CN1CCOCC1)Nc1ccccc1	10.54
O=C(O)C(F)(F)F.O=C(O)C(F)(F)F.O=S(=O)(c1cccnc1)N1C[C@@H]2COC[C@]2(CN2CCOCC2)C1	-9.184

— ChEMBL document CHEMBL3988442, “University of Dundee, Small-Polar-MMV Screening Library” (2021)
